In PubChem BioAssay AID504832 (National Center for Advancing Translational Sciences (NCATS), 2011):
Screen size: about 310,000 compounds; about 18,000 (5.8%) were called active. Roughly 22% stayed inconclusive and do not appear here. The call rests on the fitted dose curve; in most records, active means well fitted inhibition curve with a large enough effect; inconclusive means small, poorly fitted or top-dose-only effect, or another doubt; inactive means no such curve, though single readings can be large or run the other way. For the sample, actives were picked, then their nearest neighbours and some compounds at random.

experiment: Primary qHTS for delayed death inhibitors of the malarial parasite plastid, 48 hour incubation; details: P. falciparum luciferase growth in erythrocytes; series mostly up to 28.7 µM; activity change, negative = inhibition: at the top concentration
In short: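 Here the parasites carry a stable luciferase gene and grow inside erythrocytes in Albumax-based RPMI medium with compound for one erythrocytic cycle. Activity is scored as loss of luminescent signal.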
On the % scale 0 is the no-effect control and ±100 the full control effect; potency means the concentration at half of the fitted maximal effect.

Q: For `CCOC(=O)c1c(C)[nH]c(C)c1S(=O)(=O)NCCCc1ccco1`, which “activity change, negative = inhibition” value is on record?
A: -0.529% (inactive)

Q: With `COc1ccc(-n2nnnc2SCc2nc(N)nc(N3CCOCC3)n2)cc1` as the compound, how does the “activity change, negative = inhibition” value read?
A: 34.6% (inactive)

Q: For `CCOc1ccc(C(O)Cn2c(=N)n(CCN3CCCCC3)c3ccccc32)cc1` (configuration not stated), which Potency is on record?
A: 4.65 µM (active)

Q: Which “activity change, negative = inhibition” value does the source give for `O=C(CN(Cc1ccccc1)C(=O)CCC(=O)Nc1ccccn1)NCCc1ccccc1` here?
A: 1.95% (inactive)

Q: With `CC(C)[C@@H](C(=O)O)N(Cc1cccc(CN([C@H](C(=O)O)C(C)C)S(C)(=O)=O)c1)S(C)(=O)=O` as the compound, how does the Potency read?
A: inactive

Q: With `COCCNC(=O)c1ccc(S(=O)(=O)c2ccc(Cl)cc2)c(NC(C)=O)c1` as the compound, how does the activity change, negative = inhibition read?
A: 0.449% [at 0.00184 µM] (inactive)

Q: Which “activity change, negative = inhibition” value does the source give for `N#CC1(NC(=O)COC(=O)Cc2n[nH]c(=O)c3ccccc23)CCCCC1` here?
A: 23.3% (inactive)

Q: Which “activity change, negative = inhibition” value does the source give for `O=C(Nc1ccccc1C(=O)NCC1CCCO1)c1ccccc1F` (configuration not stated) here?
A: -13.4% (inactive)

Q: With `Cc1ccccc1NCC(=O)N/N=C\c1ccc([N+](=O)[O-])s1` as the compound, how does the Potency read?
A: 9.28 µM (active)

Q: Which “activity change, negative = inhibition” value does the source give for `Cn1c(SCC(=O)N2CCOCC2)nnc1-c1ccc2ncccc2c1` here?
A: 17% (inactive)

Q: Which Potency does the source give for `COc1ccc(OCCNC(=O)c2cc(C3CC3)nc3c2cnn3C(C)C)cc1` here?
A: 13.1 µM (active)

Q: Which “activity change, negative = inhibition” value does the source give for `O=C(OCCN=C1NS(=O)(=O)c2ccccc21)c1cccc([N+](=O)[O-])c1` here?
A: 24.2% (inactive)

Q: For `Cc1nnc(SCC(=O)N2CCN(c3ccccc3)CC2)n1-c1ccccc1`, which “activity change, negative = inhibition” value is on record?
A: -0.135% (inactive)

Q: For `OCC1(CCOc2ccccc2)CCN(Cc2cn[nH]c2-c2ccccc2)CC1`, which “activity change, negative = inhibition” value is on record?
A: -18.6% (inactive)

Q: For `O=C(Nc1ccc(S(=O)(=O)NCC2CCCO2)cc1)c1ccc(F)cc1` (configuration not stated), which “activity change, negative = inhibition” value is on record?
A: -4.09% (inactive)

Q: Which “activity change, negative = inhibition” value does the source give for `COc1ccc(CN2CC(C(=O)NC3CCCCC3)CC2=O)cc1` (configuration not stated) here?
A: 6.73% (inactive)

Q: For `CCOc1ccc(NC(=O)CCC(=O)n2nc(C)cc2C)cc1`, which “activity change, negative = inhibition” value is on record?
A: 11.4% (inactive)

Q: Which Potency does the source give for `CCCN(CCC)c1nc2c(C)cccn2c(=O)c1/C=C1/SC(=S)N(Cc2ccco2)C1=O` here?
A: 1.31 µM (active)

Q: With `COc1cccc(NC(=O)c2nn(-c3ccc(OC)cc3OC)c(=O)c3ccccc23)c1` as the compound, how does the “activity change, negative = inhibition” value read?
A: 21.4% (inactive)

Q: Which “activity change, negative = inhibition” value does the source give for `COc1ccccc1S(=O)(=O)c1c(C)cc(C)[nH]c1=O` here?
A: 1.78% (inactive)

Q: With `CC(=O)Oc1ccccc1C1=NN(C(C)=O)C(c2ccccc2)C1` (configuration not stated) as the compound, how does the “activity change, negative = inhibition” value read?
A: -8.03% (inactive)

Q: For `CSCCC(NC(=O)c1ccccc1)C(=O)N1CCCCCCC1` (configuration not stated), which “activity change, negative = inhibition” value is on record?
A: -5.02% (inactive)

Q: With `CCc1cc2c(=O)c(-c3ccc(F)cc3)c(C(F)(F)F)oc2cc1OCC(=O)O` as the compound, how does the “activity change, negative = inhibition” value read?
A: -22.9% (inactive)

Q: With `COc1ccc(Cc2nc(-c3ccccn3)no2)cc1OC` as the compound, how does the “activity change, negative = inhibition” value read?
A: 54.6% (inactive)

Q: Which “activity change, negative = inhibition” value does the source give for `O=C(Oc1ccc(F)cc1)N1CCOCC1` here?
A: 1.01% (inactive)

Q: Which “activity change, negative = inhibition” value does the source give for `CCc1nc(NCCO)c(C#N)c2c1CCCC2` here?
A: 1.82% (inactive)

Q: With `O=C(NNS(=O)(=O)c1ccc([N+](=O)[O-])cc1)C1CCCCC1` as the compound, how does the “activity change, negative = inhibition” value read?
A: 2.73% (inactive)
